Results filed as inconclusive are left out. The source made the active and inactive calls. Calls follow the shape of the dose curve; as a rule, active = well fitted curve in the direction sought with a large enough effect; inconclusive = small, poorly fitted or top-dose-only effect, or another doubt; inactive = no such curve, though single readings can be large; an effect the other way counts as inactive or inconclusive.

From PubChem BioAssay (NCATS) come the findings set out here.

Assay [1] can be described thus: qHTS of pediatric cancer cell lines to identify multiple opportunities for drug repurposing: Confirmatory screen for BT-12 cells (AID 1347112). Also: nearly all actives have a fitted effect of over 55% in size. Also: potency is read from the fitted curve at half-maximal effect. A digest of the protocol:
(§1)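 Cells (500-1,000/well) in growth media were settled 5 h at 37 degrees C, then given compounds for 48 h. Viability was read as CellTiter-Glo luminescence. Primary runs used MIPE at 11 points (0.78 nM-46 µM) and NPC at 8 points (0.59 nM-46 µM); follow-ups used 11 points.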
On the technique in general: Quantitative high-throughput screening tests each substance at several concentrations.

The nature of assay [2]: qHTS of pediatric cancer cell lines to identify multiple opportunities for drug repurposing: Confirmatory screen for LAN-5 cells (AID 1347113). Also: nearly all actives have a fitted effect of over 65% in size. Also: potency is read from the fitted curve at half-maximal effect. A digest of the protocol:
as §1

Assay [3] can be described thus: qHTS of pediatric cancer cell lines to identify multiple opportunities for drug repurposing: Confirmatory screen for DAOY cells (AID 1347114). Also: nearly all actives have a fitted effect of over 65% in size. In outline: (§2)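 Viability measured as metabolically active cells via CellTiter-Glo luminescence following 48 hours of compound exposure, 11-point dilutions in confirmatory testing. 500-1,000 cells/well plated 5 hours before dosing; controls were DMSO and 2.3 µM bortezomib.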

Assay [4] is described as follows: qHTS of pediatric cancer cell lines to identify multiple opportunities for drug repurposing: Confirmatory screen for NB-EBc1 cells (AID 1347115).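 Also: cells exposed to compound for 48 h before the viability read; nearly all actives have a fitted effect of over 45% in size.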 A digest of the protocol: as §1
Assay [5] in a line: qHTS of pediatric cancer cell lines to identify multiple opportunities for drug repurposing: Confirmatory screen for SJ-GBM2 cells (AID 1347116). Also: nearly all actives have a fitted effect of over 60% in size. In outline:
as §2

Assay [6] can be described thus: qHTS of pediatric cancer cell lines to identify multiple opportunities for drug repurposing: Confirmatory screen for MG 63 (6-TG R) cells (AID 1347119). Also: nearly all actives have a fitted effect of over 55% in size. Also: potency is read from the fitted curve at half-maximal effect. A digest of the protocol:
as §1

The nature of assay [7]: qHTS of pediatric cancer cell lines to identify multiple opportunities for drug repurposing: Confirmatory screen for control Hh wild type fibroblast cells (AID 1347121). Also: nearly all actives have a fitted effect of over 70% in size. In outline:
as §1

The nature of assay [8]: qHTS of pediatric cancer cell lines to identify multiple opportunities for drug repurposing: Confirmatory screen for U-2 OS cells (AID 1347122). Also: nearly all actives have a fitted effect of over 65% in size. A digest of the protocol:
as §1

Assay [9] is described as follows: qHTS of pediatric cancer cell lines to identify multiple opportunities for drug repurposing: Confirmatory screen for Rh41 cells (AID 1347123).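 Also: 48 h compound exposure; nearly all actives have a fitted effect of over 60% in size.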 Also: potency is read from the fitted curve at half-maximal effect. A digest of the protocol:
as §1

Assay [10] can be described thus: qHTS of pediatric cancer cell lines to identify multiple opportunities for drug repurposing: Confirmatory screen for Rh30 cells (AID 1347126). Also: nearly all actives have a fitted effect of over 55% in size. In outline:
as §1

Assay [11] can be described thus: qHTS of pediatric cancer cell lines to identify multiple opportunities for drug repurposing: Confirmatory screen for Saos-2 cells (AID 1347127). Also: nearly all actives have a fitted effect of over 60% in size. Also: potency is read from the fitted curve at half-maximal effect. A digest of the protocol: as §1
Assay [12] in a line: qHTS of pediatric cancer cell lines to identify multiple opportunities for drug repurposing: Confirmatory screen for OHS-50 cells (AID 1347128).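 Also: compound exposure lasted 48 h at 37 degrees C; nearly all actives have a fitted effect of over 55% in size.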 Also: potency is read from the fitted curve at half-maximal effect. In outline: as §1
The subject of assay [13] is Zika virus NS2B-NS3 protease. The assay is described as follows: Primary screen GU AMC qHTS for Zika virus inhibitors (AID 1347154). Also: nearly all actives have a fitted effect of over 70% in size. Also: potency is read from the fitted curve at half-maximal effect. A digest of the protocol:
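Unlinked Zika NS2B hydrophilic domain/NS3 protease domain noncovalent complex (25 nM final) in 10 mM Tris-HCl pH 8.0, 0.01% Tween 20, with AMC peptide substrate. Fluorescence (ex 340, em 450 nm) change over 15 min, room temperature; percent inhibition fitted to 4-parameter Hill equation.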

A short description of assay [14]: qHTS of pediatric cancer cell lines to identify multiple opportunities for drug repurposing: Confirmatory screen for Rh18 cells (AID 1347125). Also: nearly all actives have a fitted effect of over 55% in size. Also: potency is read from the fitted curve at half-maximal effect. A digest of the protocol:
as §1

Assay [15] concerns the target N-terminal Xaa-Pro-Lys N-methyltransferase 1 (Homo sapiens) (UniProt Q9BV86). Briefly: qHTS Assay for Inhibitors of N-terminal methyltransferase 1 (NTMT1): LOPAC validation of the NTMT1 SAHH-coupled ThioGlo3 Assay (AID 1347143). Also: nearly all actives have a fitted effect of over 70% in size. Also: potency is read from the fitted curve at half-maximal effect. In outline: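 Fluorescence read-out (excitation 340nm, emission 450nm) of SAH-derived thiol, measured via SAHH coupling and ThioGlo3, taken immediately and after a 30 min room-temperature reaction, then normalized to the background read. Enzyme: NTMT1 at 125nM; cofactor SAM 100uM in the added reagent.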

The subject of assay [16] is Zika virus NS2B-NS3 protease (unlinked). The assay is described as follows: Optimization of GU AMC qHTS for Zika virus inhibitors: Unlinked NS2B-NS3 protease assay (AID 1347151). Also: nearly all actives have a fitted effect of over 80% in size. Also: potency is read from the fitted curve at half-maximal effect. A digest of the protocol: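 Unlinked protease (25 nM final); buffer 10 mM Tris-HCl pH 8.0 + 0.01% Tween 20; AMC substrate; 15 min RT, dark; Δfluorescence normalized to no-inhibitor/no-enzyme controls; 4-parameter Hill fit.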

Another assay deals with Furin (Homo sapiens) (UniProt P09958). Briefly: Furin counterscreen qHTS for Zika virus inhibitors (AID 1347149).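 Also: purified recombinant full-length human furin enzyme at 5 nM; fluorescence gain from furin cutting a BOC-RVRR-AMC peptide substrate over 15 min; top concentration of the series differs between compounds; nearly all actives have a fitted effect of over 70% in size.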 In outline:
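Fluorogenic cleavage of BOC-RVRR-AMC (2 microM final, Km ~15 µM) was monitored (ex 340, em 450 nm) at 37C after 15 min RT preincubation of 5 nM furin with compounds in HEPES pH 7.0 buffer with CaCl2 and Triton X-100. Percent inhibition was fitted to a 4-parameter Hill curve.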
(In general: A counterscreen serves to expose hits that act by an unwanted route or on another target.)

Assay [17] is described as follows: Confirmatory screen GU Rhodamine qHTS for Zika virus inhibitors qHTS (AID 1347157). The note with it: purified enzyme assay, Rhodamine110 substrate fluorescence, 15 min. In outline: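 Enzyme 25 nM in Tris-HCl pH 8.0 + 0.01% Tween 20; compounds up to 114 microM, 15 min RT dark; + Rhod110 substrate 1.5 microM; read t0 and 15 min; delta fluorescence → % inhibition → 4-parameter Hill fit.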

N-terminal Xaa-Pro-Lys N-methyltransferase 1 (Homo sapiens), sequence (Q9BV86 whole entry, looked up): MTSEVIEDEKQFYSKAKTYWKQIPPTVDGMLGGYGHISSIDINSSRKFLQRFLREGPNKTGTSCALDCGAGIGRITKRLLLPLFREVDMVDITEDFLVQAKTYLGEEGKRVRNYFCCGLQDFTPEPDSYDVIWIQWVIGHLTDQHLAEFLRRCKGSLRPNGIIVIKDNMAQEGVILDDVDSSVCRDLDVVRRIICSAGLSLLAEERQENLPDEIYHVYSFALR
Furin (Homo sapiens), sequence (P09958 whole entry, looked up): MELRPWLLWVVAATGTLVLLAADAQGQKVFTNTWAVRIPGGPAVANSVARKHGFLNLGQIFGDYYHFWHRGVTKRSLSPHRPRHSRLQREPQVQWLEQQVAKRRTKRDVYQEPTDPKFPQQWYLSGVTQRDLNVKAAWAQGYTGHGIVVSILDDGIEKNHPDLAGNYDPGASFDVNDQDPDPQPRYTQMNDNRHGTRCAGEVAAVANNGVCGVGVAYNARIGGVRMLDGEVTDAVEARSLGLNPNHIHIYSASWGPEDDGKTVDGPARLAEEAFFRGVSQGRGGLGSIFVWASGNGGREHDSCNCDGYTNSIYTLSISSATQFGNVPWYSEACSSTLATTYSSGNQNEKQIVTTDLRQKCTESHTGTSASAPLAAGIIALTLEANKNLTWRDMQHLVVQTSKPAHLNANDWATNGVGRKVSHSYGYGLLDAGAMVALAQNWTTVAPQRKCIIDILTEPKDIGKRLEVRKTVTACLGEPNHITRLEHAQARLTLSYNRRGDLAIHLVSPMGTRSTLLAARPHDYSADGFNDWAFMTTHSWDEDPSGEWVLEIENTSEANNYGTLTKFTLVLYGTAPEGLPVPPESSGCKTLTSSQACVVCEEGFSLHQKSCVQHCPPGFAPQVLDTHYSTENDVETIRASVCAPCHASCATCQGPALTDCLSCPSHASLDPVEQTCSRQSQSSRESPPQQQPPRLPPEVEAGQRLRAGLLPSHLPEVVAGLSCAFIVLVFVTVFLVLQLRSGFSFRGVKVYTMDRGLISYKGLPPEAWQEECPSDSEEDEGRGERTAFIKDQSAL

With `Nc1ccn([C@@H]2O[C@H](CO)[C@@H](O)C2O)c(=O)n1` (some centres not stated), the Potency entry in assay [1], in [2], in assay [3], in assay [4], in assay [5] and in [6] was “inactive” in each case. Besides, the Potency entry in assay [7], in assay [8], in assay [9], in assay [10], in [11] and in assay [12] was “inactive” throughout. Further, the Potency entry in assay [13] was “inactive”.
On to `Clc1ccc(C(Cn2ccnc2)OCc2ccsc2Cl)c(Cl)c1` (configuration not stated), for which the Potency was 16.5 µM (active) in [1]; 20.8 µM (active) in assay [2]; 14.7 µM (active) in assay [14]; 10.4 µM (active) in assay [11]; 11.7 µM (active) in assay [12]. Moreover, the Potency entry in assay [5], in assay [7], in [10] and in assay [13] was “inactive” in each case.
Take `CC1(C)C(=O)N(CCN2CCC(C(=O)c3ccc(F)cc3)CC2)c2ccccc21`: the Potency entry in assay [2], in [3], in [6], in assay [7], in assay [14] and in assay [10] was “inactive” in each case. The Potency entry in [11], in assay [15], in assay [16] and in [13] was “inactive” each time.
Regarding `O=C(O)c1cccnc1Nc1cccc(C(F)(F)F)c1`, the Potency entry in [15], in assay [16] and in assay [13] was “inactive” throughout.
With `CCOC(=O)C1=C(O)C(=O)N(Cc2ccccc2)C1`, the Potency result in assay [15], in assay [16] and in assay [13] was “inactive” throughout.
For the molecule `C[C@H](Cc1ccc(O)c(O)c1)[C@@H](C)Cc1ccc(O)c(O)c1`, the figures for the Potency in assay [15] and in [16] were 10 µM (active) and 9.47 µM (active), respectively.
Regarding `O=C1NC(=O)C(c2ccccc2[N+](=O)[O-])=C1Nc1ccc(O)c(Cl)c1`, in assay [15], the Potency is 28.2 µM (active). Further, the Potency result in [16] and in assay [13] was “inactive” each time.
Consider `CC1(C)NC(=O)N(c2ccc([N+](=O)[O-])c(C(F)(F)F)c2)C1=O`, for which the Potency entry in assay [15], in [16] and in assay [13] was “inactive” in each case.
As for `O=C(c1ccccc1)c1ccc2n1CCC2C(=O)O` (configuration not stated), the Potency result in assay [15], in [16] and in assay [13] was “inactive” each time.
For `O=c1c(O)c(-c2cc(O)c(O)c(O)c2)oc2cc(O)cc(O)c12`, the Potency was 5.01 µM (active) in [15], 21.2 µM (active) in assay [16], 9.61 µM (active) in assay [13] and 17.8 µM (active) in assay [17]. Besides, the Potency result in the assay with Furin (Homo sapiens) was “inactive”.
`NNc1nncc2ccccc12`: the Potency in [15] was 79.4 µM (active). Besides, the Potency entry in [16] and in assay [13] was “inactive” throughout.
Take `CC(=O)O[C@H]1C(=O)[C@@]2(C)C([C@H](OC(=O)c3ccccc3)[C@]3(O)C[C@H](OC(=O)[C@H](O)[C@@H](NC(=O)c4ccccc4)c4ccccc4)C(C)=C1C3(C)C)[C@]1(OC(C)=O)CO[C@@H]1C[C@@H]2O` (some centres not stated): the Potency is 0.0131 µM (active) in [6], 0.0104 µM (active) in [9], 0.0233 µM (active) in [11] and 0.0208 µM (active) in [12]. For the same molecule, the Potency result in assay [10] and in [13] was “inactive” throughout.
For the molecule `Nc1nc(OCc2ccccc2)c2[nH]cnc2n1`, the Potency result in [4], in assay [5], in assay [7], in [8], in assay [9] and in [14] was “inactive” in each case. The Potency entry in assay [10], in assay [11], in assay [12], in [15], in assay [16] and in assay [13] was “inactive” throughout.
Regarding `Oc1ccc2ccccc2c1SSc1c(O)ccc2ccccc12`, the Potency in assay [15] was 35.5 µM (active); in assay [16], 10.6 µM (active).
